# An excerpt weighted towards active compounds, which were near 0.64% of everything screened.
# BLM helicase inh: qHTS Assay for Inhibitors of Bloom's syndrome helicase (BLM); RecQ-like DNA helicase BLM (Homo sapiens), P54132; recombinant BLM DNA unwinding, fluorescence dequenching; Potency, µM (series often up to 56.1 µM), for the others: at the top dose activity change, negative = inhibition, most hits filed as inhibitors; hit rate 0.2% among 350,000;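 further: plate controls were vehicle for no effect and no enzyme for full effect; nearly all actives have a fitted effect of over 35% in size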
# RECQ1 inh: qHTS Assay for Inhibitors of RecQ-Like Dna Helicase 1 (RECQ1); Potency, µM (series often up to 57.3 µM), for the others: at the highest dose activity, negative = inhibition, usual class: inhibitors; hit rate 0.54% among 240,000; RECQ1 DNA unwinding, red fluorescence kinetic read;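 further: plate controls were vehicle for no effect and no enzyme for full effect; nearly all actives have a fitted effect of over 30% in size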
#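 RECQ1T1 50 nM; forked duplex (20 bp + 30-nt ss tails) 200 nM, ATP 2 mM final; pH 8.0, 2 mM MgCl2, 2.5 ug/ml poly(dI-dC); 15 min compound preincubation; discontinuous kinetic read over 2 h at RT.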
# TexasRed fluor: Total Fluorescence Counterscreen for Inhibitors of the Interaction of Thyroid Hormone Receptor and Steroid Receptor Coregulator 2. AID 1479, 2009. TRb/SRC2 Texas Red total fluorescence interference. Potency, µM (top dose mostly 106 µM), without a hit: at the highest dose fluorescence change, negative = quenching. hit rate 0.29% among 280,000; active means well fitted curve in either direction with a large enough effect; inconclusive means small, poorly fitted or top-dose-only effect
#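 Human TRβ ligand-binding domain (0.6 uM) and Texas Red SRC2 peptide (20 nM) in Tris buffer with 1 uM T3 and 5% DMSO were incubated with pinned compound for 5 hr at ambient temperature. Total fluorescence was computed as S + 2P (555/632 nm).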
# TRb-SRC2 inh: qHTS for Inhibitors of the Interaction of Thyroid Hormone Receptor and Steroid Receptor Coregulator 2; TRbeta-SRC2 peptide binding, fluorescence polarization; receptor liganded with 1 µM T3; Potency, µM (highest dose often 106 µM), for inactives: at the highest dose activity change, negative = inhibition, most hits filed as inhibitors; hit rate 0.065% among 280,000; AID 1469, 2008;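 further: plate controls were bound peptide for no effect and peptide without receptor for full effect; nearly all actives have a fitted effect of over 50% in size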
#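 TRb LBD 0.6 uM + Texas Red SRC2 peptide 20 nM, 1 uM T3, Tris buffer w/ 5% DMSO; compound pinned, 5 h RT; FP read ex 555/em 632; normalized to unbound and bound controls.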
# * marks the source's active call; other numbers are inactive results; i = inactive; ? = inconclusive; . = not tested or not shown; ! = not confirmed by another sample; [ ] = remark or other dose. Unless noted, the call rests on the fitted dose curve; in most records, active means well fitted curve in the direction sought with a large enough effect; inconclusive means small, poorly fitted or top-dose-only effect, or another doubt; inactive means no such curve, though single readings can be large; an effect the other way counts as inactive or inconclusive. Unless noted, on the % scale 0 is the no-effect control and ±100 the full control effect; potency means the concentration at half of the fitted maximal effect.
SMILES,BLM helicase inh,RECQ1 inh,TexasRed fluor,TRb-SRC2 inh
Cc1cccc(Cc2c(C)nc3c(-c4ccccc4)c(C)[nH]n3c2=O)c1,-18%,.,8.9µM*[quencher],-6%
Cc1ccc2oc3c(c(=O)c2c1)C(c1ccc(OCC(N)=O)cc1)N(Cc1ccc2c(c1)OCO2)C3=O (centres undefined),-2%,.,2%,1%
O=C(N/N=C/c1ccc(O)c(O)c1)N/N=C/c1ccc(O)c(O)c1,7.9µM*,.,.,.
CCN1CCN(C(=O)c2ccc3c(c2)N(Cc2ccccc2)C(=O)c2ccccc2S3(=O)=O)CC1,-2%,.,0.013µM*[quencher],-16%
O=C(O)CSc1ncnc2scc(-c3ccccc3)c12,-8%,-3%,-1%,-1%
COc1cccc(/C=N/NC(=O)c2cc3cc([N+](=O)[O-])ccc3s2)c1O,16µM*,-20%,-19%,1%
N#C/C(=C\Nc1ccc2cn[nH]c2c1)c1nc(-c2ccc(Cl)cc2)cs1,-16%,-11%,?,71µM*
CC(C)c1cccc(C(C)C)c1,.,.,-2%[201 µM],1%[201 µM]
N#CC(C#N)=C1NC2(CCCCC2)Cc2ccccc21,1%,-9%,-5%,-2%
O=C(Nc1nc(-c2ccc(Br)cc2)ns1)c1ccccc1F,-5%,.,?,-4%
Cc1ccc(OCCn2c(C3CC(=O)N(Cc4ccc(F)cc4)C3)nc3ccccc32)c(C)c1 (centres undefined),0%,.,-2%,0%
COc1ccccc1/C=N/NC(=O)c1ccc(NC(=O)c2cccc([N+](=O)[O-])c2)cc1,0%,-2%,-3%,9%
COc1ccc2[nH]cc(CCNC(=O)c3cnn(-c4ccc(C)cc4)c3C3CCN(C(=O)OC(C)(C)C)CC3)c2c1,-11%,.,-2%,-3%
Cc1ccc(NC(=O)CSc2nnc(-c3cccnc3)s2)cc1,4%,-1%,0.32µM*[quencher],?
c1ccc2c(NC3CCNCC3)nc(-c3ccoc3)nc2c1,60%,-4%,.,.
CCOC(=O)C1=C(CSc2nc(-c3ccccc3)ccc2C#N)OC(N)=C(C#N)C1c1ccc(OC)cc1 (centres undefined),-13%,10µM*,2%,8%
CCCCOCC(C)OCC(C)O (centres undefined),.,.,-4%[201 µM],5%[201 µM]
Cc1ccc(S(=O)(=O)N2CCCC(C(=O)NCc3ccc4c(c3)OCO4)C2)cc1 (centres undefined),-4%,.,.,.
COc1ccccc1N1CCN(C(CNC(=O)C(=O)NCc2ccc(F)cc2)c2cccnc2)CC1 (centres undefined),0%,.,?,-23%
CCCCC[C@H](O)C/C=C1/C(=O)C=C[C@@H]1C/C=C\CCCC(=O)O,-16%,-19%,1%,-7%
Cc1ccc(C(=O)c2ccccc2)cc1,.,.,3%[201 µM],5%[201 µM]
Cc1cccc(OCC(=O)NCC2(N3CCN(C)CC3)CCCCC2)c1C,2%,.,1259µM*[quencher],-10%
COCc1cc(O)c(O)c(O)c1-c1c(COC)cc(O)c(O)c1O,-2%,1µM*,-5%,-2%
O=[N+]([O-])c1ccccc1OCCOc1ccccc1[N+](=O)[O-],0%,40µM*,-1%,7%
COc1c(O)cc2c(c1O)C1OC(CO)C(O)[C@H](O)[C@H]1OC2=O (some centres undefined),4%,-11%,-2%,-6%
SMILES,BLM helicase inh,RECQ1 inh,TexasRed fluor,TRb-SRC2 inh
Cc1nc(N=Nc2cc([N+](=O)[O-])ccc2Cl)c(COP(=O)(O)O)c(C=O)c1O,0%,28µM*,?,5%
CCN1/C(=C/C=C/c2oc3ccc(-c4ccccc4)cc3[n+]2CC)Oc2ccc(-c3ccccc3)cc21,22µM*,-18%,-2%,6%
CN(C)Cc1cc(CN(C)C)c(O)c(CN(C)C)c1,.,.,-3%[201 µM],5%[201 µM]
Cc1ccc(OCC(=O)NCC2(N3CCOCC3)CCCCC2)cc1C,-4%,.,13µM*[quencher],-11%
CCN(CC)c1ccc(NC(=O)C(NS(=O)(=O)c2cccs2)C(C)C)c(C)c1 (centres undefined),-1%,.,4.5µM*[quencher],-18%[53 µM]
CCCCCCCCCC(=O)OC,.,.,0%[201 µM],3%[201 µM]
COc1ccc(NC(=O)c2cc3c(-c4ccc(OC)c(OC)c4)nn(C)c3s2)cc1OC,?,18%,1%,-25%
COc1ccc(C2=C(C)C(N3CCC(C(=O)Nc4ccccc4F)CC3)=NS2(=O)=O)cc1,-22%,.,-5%,1%
CC(C)OC(=O)/C(C#N)=C/c1ccc(-c2ccc(SC(F)F)cc2)o1,-6%,8%,-4%,2%
Nc1c(C(=O)Nc2ccccc2Br)sc2nc(-c3cccs3)ccc12,-10%,.,-22%,9%
OCC1OC(Oc2cccc3ccccc23)C(O)C(O)C1O (centres undefined),-1%,.,.,.
Nc1ncnc2c1nc(Br)n2[C@@H]1O[C@H]2COP(=O)(O)O[C@@H]2[C@@H]1O,3%,-5%,-5%,-3%
Cc1cc(C)c(NC(=O)CSc2nc3nc(C)cc(C)n3n2)c(C)c1,-2%,.,20µM*[quencher],-9%
Cc1ccc(/C=C/C2=Cc3c(sc(NC(=O)CSc4n[nH]c(N)n4)c3C#N)C(C)(C)C2)o1,?,20µM*,-9%,14%
CCCc1cc(=O)[nH]c(SCC(=O)N2N=C(c3ccc(Cl)cc3)CC2c2ccco2)n1 (centres undefined),-5%,7%,-1%,-1%
COc1ccc(Cl)cc1NC(=O)N1CCC(CN2CCc3ccccc3C2)CC1,2%,.,56µM*[quencher],-26%
CCN1CC2=C(OC(N)=C(C#N)C2c2ccccc2)/C(=C\c2ccccc2)C1 (centres undefined),-17%,16%,45µM*[fluorescent],45µM*
CC1=[N+](C)c2c(ccc3cccnc23)C1(C)C,36%,?,11µM*[fluorescent],25µM*
c1ccc(B(c2ccccc2)c2ccccc2)cc1,.,.,1%[201 µM],2%[201 µM]
COc1cccc(NC(=O)C(=O)NCC(c2cccnc2)N2CCN(c3ccccc3)CC2)c1 (centres undefined),-11%,.,100µM*[quencher],-17%
CN1CCc2nc3sc(C(=O)Nc4c(F)cccc4F)c(N)c3cc2C1,-16%,.,-1%,-3%
CCN1C(=O)c2ccccc2Sc2ccc(NC(=O)Nc3cccc([N+](=O)[O-])c3C)cc21,-2%,.,0.0005µM*[quencher],-22%
COC(=O)c1ccc(-n2c(/C=C/c3cc(OC)c(OC)c(OC)c3)nc3cc(Cl)ccc3c2=O)cc1,-4%,.,-2%,0%
Oc1cc(O)cc(O)c1,-9%,.,-1%,-5%
O=C(COc1ccccc1)NC(=S)Nc1cccc([N+](=O)[O-])c1,1%,-6%,0.89µM*[quencher],?
CC1(C)SC(=S)N(/N=C/c2ccc(O)cc2)C1N(O)C(=O)Nc1ccc([N+](=O)[O-])cc1 (centres undefined),-11%,-6%,1%,9%

# Screening data deposited in PubChem by National Center for Advancing Translational Sciences (NCATS).
